hNpr1 antagonist: Natriuretic polypeptide receptor (hNpr1) antagonism - Primary qHTS. Atrial natriuretic peptide receptor 1 (Homo sapiens), P16066. HEK293 hNpr1 GloSensor cGMP, ANP-stimulated luminescence. Potency, µM (titrated, usually from 46.3 µM), for the others: at the top dose activity change, negative = inhibition, actives largely listed as inhibitors. 76,000 tested, 1.6% active. AID 1347048, 2019; calls by dose curve; also: nearly all actives have a fitted effect of over 60% in size
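Compound pre-incubated 30 min at room temperature on GloSensor-loaded HEK293 cells stably carrying hNpr1 and the pGS-40F cGMP biosensor. Stimulation uses hNppA at 0.1 nM final; luminescence is taken at baseline and 20 min post-agonist.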
FLuc inh: Firefly luciferase inhibition profiling of diverse chemical library using quantitative high-throughput screening | AID 1347043, 2019 | 76,000 tested, 2.5% active | Luciferin 4-monooxygenase (Photinus pyralis), P08659 | Potency, µM (titrated, usually from 115 µM), usual class: inhibitors | purified P. pyralis luciferase, luminescence, biochemical; also: nearly all actives have a fitted effect of over 65% in size
Target sequence (P08659 whole entry, looked up): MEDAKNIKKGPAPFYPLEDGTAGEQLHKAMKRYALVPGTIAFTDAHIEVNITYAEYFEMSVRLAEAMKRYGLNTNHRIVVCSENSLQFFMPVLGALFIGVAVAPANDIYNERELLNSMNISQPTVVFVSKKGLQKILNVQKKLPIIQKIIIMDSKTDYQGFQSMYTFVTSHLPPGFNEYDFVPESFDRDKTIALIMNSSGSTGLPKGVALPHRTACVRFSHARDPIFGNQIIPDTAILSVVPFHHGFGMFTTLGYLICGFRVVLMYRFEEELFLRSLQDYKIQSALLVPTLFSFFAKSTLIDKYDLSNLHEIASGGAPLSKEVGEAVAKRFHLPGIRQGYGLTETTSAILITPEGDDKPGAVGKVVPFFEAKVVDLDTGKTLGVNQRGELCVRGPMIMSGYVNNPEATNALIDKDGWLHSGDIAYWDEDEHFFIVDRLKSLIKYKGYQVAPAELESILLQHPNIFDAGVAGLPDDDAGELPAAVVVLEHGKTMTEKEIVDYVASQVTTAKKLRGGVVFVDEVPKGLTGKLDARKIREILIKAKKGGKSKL
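Inhibitors were tested against purified firefly luciferase in a biochemical, low-substrate format (both substrates at 10uM) and luminescence measured with a CCD imager.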
HEK cytotox: Cytotoxic Profiling in HEK 293 Cell Line of Diverse Libraries Using Quantitative High-Throughput Screening | HEK 293 viability, ATP luminescence (CellTiter-Glo), 48-72 h | Potency, µM (series often up to 115 µM), inactives show at the top dose activity change, negative = cytotoxicity, actives largely listed as inhibitors | 94,000 tested, 6.6% active | AID 1345083, 2018; also: nearly all actives have a fitted effect of over 60% in size
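HEK 293 cells at 250 cells/well were exposed to compounds by pintool transfer for 48 or 72 hr at 37 degree Celsius, 5% CO2. Viability was read as ATP-coupled luminescence with CellTiter-Glo after 10 min at room temperature.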
NIH3T3 tox: Cytotoxic Profiling in NIH 3T3 Cell Line of Diverse Libraries Using Quantitative High-Throughput Screening; Potency, µM (titrated, usually from 96.7 µM), without a hit: at the top dose activity change, negative = cytotoxicity, hits mostly inhibitors; NIH 3T3 viability, CellTiter-Glo ATP luminescence, 48-72 h; AID 1345082, 2018; 94,000 tested, 4.3% active; also: nearly all actives have a fitted effect of over 55% in size
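Luminescent ATP readout (CellTiter-Glo, 10 min RT) after 48 or 72 hr compound exposure of NIH 3T3 cells seeded at 400 cells/well in 1536-well format; quantitative HTS.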
GPT2 inhibitor: Primary qHTS assay for inhibitors of Glutamate pyruvate transaminase 2 (GPT2); 100,000 tested, 0.25% active; Recombinant GPT2, coupled pyruvate oxidase/HRP Amplex Red fluorescence; Potency, µM (titrated, usually from 57.7 µM), inactives show at the top dose activity change, negative = inhibition, usual class: inhibitors; AID 1671188, 2021; also: nearly all actives have a fitted effect of over 60% in size
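GPT2 10ng/uL, a-KG 250uM, L-Ala 2mM, HEPES pH7.5 + 0.0001% Tween; 30 min RT. Then Amplex mix (PO/HRP/ThPP), 30 min RT dark, fluorescence. AOA 50uM used as positive control.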
Starred values were filed as active, the others as inactive; i = inactive; ? = inconclusive; · = not tested or not shown; ! = not active in a repeat; [ ] = another dose, or the depositor's remark. A selection: hits, their analogues and other compounds. The true share with any hit is near 10%. Unless noted, calls follow the shape of the dose curve; as a rule, active = well fitted curve in the direction sought with a large enough effect; inconclusive = small, poorly fitted or top-dose-only effect, or another doubt; inactive = no such curve, though single readings can be large; an effect the other way counts as inactive or inconclusive. % is scaled to controls: 0 for no effect and ±100 for the full control effect; potency is read from the fitted curve at half-maximal effect.

SMILES	hNpr1 antagonist	FLuc inh	HEK cytotox	NIH3T3 tox	GPT2 inhibitor
CCC1Oc2ccc(NC(=O)Cc3ccc(OC)cc3)cc2CN(Cc2ccc3c(c2)OCO3)C1=O (stereo unspecified)	-12%	i	22µM*	?	1%
CCOc1cccc(CN2CCCC23Cc2ccccc2CNC3=O)c1 (stereo unspecified)	·	·	79µM*!	?	i
Fc1cccc(-c2cnc(Nc3cnccn3)c3c2CCO3)c1	0%[70.6 µM]	?	100µM*	?	-4%[88.5 µM]
CN1CCCC1c1nc(C2CN(C(=O)CCc3nc4ccccc4s3)C2)no1 (stereo unspecified)	-3%	i	?	-11%	-5%
COC(=O)NC1CCN(Cc2cccc(-c3ccccc3OC)c2)CC1	·	·	?	-27%	4%
CCOC(=O)C1=C(C)N=C2SC=C(CC(=O)N3CCC(C)CC3)N2C1c1ccccc1F (stereo unspecified)	-16%	i	40µM*	?	i
CNC(=O)c1cc(C2CC2)nc2onc(C3CCCN3C(=O)c3ccccc3C)c12 (stereo unspecified)	·	·	-18%	-12%	·
CCn1ncc(NC(=O)Cn2ncc3cc(-c4cc(F)ccc4F)ccc32)n1	?	i	-63%	?	-9%
CN(C)c1cccc(C(=O)NC2CCN(c3cnn(C)c(=O)c3)CC2)c1	3%	25µM*	i	-6%	i
Cc1ccsc1-c1[nH]nc2ncc(-c3ccccc3F)nc12	-5%[70.6 µM]	i	71µM*	?	-5%[88.5 µM]
CC(C)c1ccc(CC(=O)N2CCCc3ncc(C(=O)NCCN4CCCC4)cc32)cc1	1%[70.6 µM]	i	?	?	-30%[88.5 µM]
CC1=C[C@@H](CNC2CCN(C)CC2)[C@H](C(C)C)C[C@H]1Cc1nc2ccc(F)cc2[nH]1	-4%[70.6 µM]	i	71µM*	?	i
O=C(CCCN1CCN(c2ccc(F)cc2)CC1)NC1c2ccccc2CSc2ccccc21 (stereo unspecified)	·	·	·	·	1.2µM*
Cc1cn2nc(C(=O)NC3CCCC3)cc2c(N2CCCC2)n1	6%	i	?	-33%	i
Clc1ccc(-c2cnc([C@@H]3COCCN3Cc3cnc4ccccc4c3)[nH]2)s1	?	i	89µM*	?	-9%[88.5 µM]
O=C([C@@H]1CCCN1[S+](=O)([O-])c1cccc(C(F)(F)F)c1)N1CCC(N2CCOC2=O)CC1	·	·	-15%	-14%	4%
CNC(=O)CCn1ncc2cc(OCc3ccccc3-c3cccc(CO)c3)ccc21	?	16µM*	79µM*	?	-12%[88.5 µM]
O=C(Cc1c[nH]c2ccccc12)N1CCCN(c2cc(-c3ccc(Cl)cc3)[nH]n2)CC1	?	i	45µM*	35µM*	?
COc1ccc(F)cc1-c1cccc(C(=O)NCCNC(=O)Nc2ccccc2)c1	·	·	50µM*	35µM*	i
O=C(Cc1ccc2c(c1)OCO2)N1CCOCC2(CN(Cc3cc(F)cc(F)c3)C2)C1	4%[70.6 µM]	i	56µM*	35µM*	-9%[88.5 µM]
Cc1cnc(C2CCN(S(C)(=O)=O)C2)n1Cc1ccc(F)cc1 (stereo unspecified)	·	·	1%	-16%	i
CCOc1ccc(NC(=O)Cn2c(N3CCc4ccccc4C3)nc(C)cc2=O)cc1	-12%	i	40µM*	32µM*	i
O=C(Cc1ccccc1Cl)Nc1cccc(-c2nnc3n2CCCC3)c1	2%	i	-10%	-10%	?
O=C(N[C@H]1CCN2C(=O)c3cc(-c4ccc(Cl)cc4)ccc3NC(=O)[C@H]12)c1cnccn1	0%	i	79µM*	?	?
COc1ccccc1CN1CCc2nc(C(=O)Nc3nc(C)cs3)oc2CC1	-12%[70.6 µM]	25µM*	?	?	4%[88.5 µM]
O=C(Cc1ccccc1)N1CCCCCC1c1nnc(-c2ccccc2)o1 (stereo unspecified)	·	·	?	-20%	4%
O=C(NCCNC(=O)c1cccc(-c2ccsc2)c1)c1ccc(Cl)nc1	·	·	-6%	-1%	-4%
